From ChEMBL document CHEMBL2218924, “A broad activity screen in support of a chemogenomic map for kinase signalling research and drug discovery” (Biochem J, 2013)

Columns and labels:
[1] = target: Focal adhesion kinase 1 (Homo sapiens) (UniProt Q05397); settings: at 10 µM
[2] = target: Fibroblast growth factor receptor 1 (Homo sapiens) (UniProt P11362); settings: at 1 µM
[3] = target: Fibroblast growth factor receptor 1 (Homo sapiens) (UniProt P11362); settings: at 10 µM
[4] = target: Fibroblast growth factor receptor 2 (Homo sapiens) (UniProt P21802); settings: at 1 µM
Sequence of Fibroblast growth factor receptor 2 (Homo sapiens) (P21802 22-821 limits assumed): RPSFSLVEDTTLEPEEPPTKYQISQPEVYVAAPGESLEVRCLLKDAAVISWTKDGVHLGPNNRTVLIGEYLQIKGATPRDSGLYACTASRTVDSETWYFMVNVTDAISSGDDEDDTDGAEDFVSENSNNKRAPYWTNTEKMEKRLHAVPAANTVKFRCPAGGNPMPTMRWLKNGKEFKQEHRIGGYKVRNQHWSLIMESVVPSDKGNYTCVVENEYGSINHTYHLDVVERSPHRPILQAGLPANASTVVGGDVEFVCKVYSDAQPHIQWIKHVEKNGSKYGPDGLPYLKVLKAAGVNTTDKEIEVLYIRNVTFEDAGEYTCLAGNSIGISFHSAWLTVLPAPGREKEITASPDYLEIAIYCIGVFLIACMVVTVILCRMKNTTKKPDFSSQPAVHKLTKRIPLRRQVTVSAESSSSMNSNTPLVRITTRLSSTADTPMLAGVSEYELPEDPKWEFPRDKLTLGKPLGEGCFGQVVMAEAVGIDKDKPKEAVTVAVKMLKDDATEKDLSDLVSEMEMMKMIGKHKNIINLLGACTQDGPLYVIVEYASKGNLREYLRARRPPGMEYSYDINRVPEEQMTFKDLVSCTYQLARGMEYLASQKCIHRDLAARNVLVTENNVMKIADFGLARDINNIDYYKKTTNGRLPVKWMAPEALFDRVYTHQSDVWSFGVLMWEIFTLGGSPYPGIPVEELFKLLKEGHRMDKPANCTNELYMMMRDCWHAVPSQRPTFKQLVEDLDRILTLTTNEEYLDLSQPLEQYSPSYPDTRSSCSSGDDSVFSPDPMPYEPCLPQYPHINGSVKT

[5] = target: Fibroblast growth factor receptor 2 (Homo sapiens) (UniProt P21802); settings: at 10 µM
[6] = target: Fibroblast growth factor receptor 3 (Homo sapiens) (UniProt P22607); settings: at 1 µM
Sequence of Fibroblast growth factor receptor 3 (Homo sapiens) (P22607 23-806 limits assumed): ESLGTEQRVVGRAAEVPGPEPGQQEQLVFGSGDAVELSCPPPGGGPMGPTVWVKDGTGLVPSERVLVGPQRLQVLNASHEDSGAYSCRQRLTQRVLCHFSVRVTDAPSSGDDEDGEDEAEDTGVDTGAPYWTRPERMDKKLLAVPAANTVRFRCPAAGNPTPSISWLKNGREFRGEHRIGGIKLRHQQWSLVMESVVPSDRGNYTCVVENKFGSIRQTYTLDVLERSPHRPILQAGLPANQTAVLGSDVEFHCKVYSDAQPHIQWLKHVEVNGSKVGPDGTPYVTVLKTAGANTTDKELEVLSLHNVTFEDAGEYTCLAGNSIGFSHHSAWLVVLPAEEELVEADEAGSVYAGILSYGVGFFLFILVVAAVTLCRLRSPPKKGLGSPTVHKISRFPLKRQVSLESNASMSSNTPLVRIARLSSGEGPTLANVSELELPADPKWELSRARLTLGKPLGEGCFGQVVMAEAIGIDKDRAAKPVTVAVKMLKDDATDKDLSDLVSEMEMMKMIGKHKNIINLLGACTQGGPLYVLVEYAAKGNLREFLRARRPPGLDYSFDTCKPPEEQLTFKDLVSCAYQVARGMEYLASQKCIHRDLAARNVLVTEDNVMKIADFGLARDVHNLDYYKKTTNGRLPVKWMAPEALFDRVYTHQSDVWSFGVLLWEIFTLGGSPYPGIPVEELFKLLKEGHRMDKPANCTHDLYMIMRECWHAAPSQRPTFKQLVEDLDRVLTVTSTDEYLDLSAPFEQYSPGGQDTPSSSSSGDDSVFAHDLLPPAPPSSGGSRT

[7] = target: Fibroblast growth factor receptor 3 (Homo sapiens) (UniProt P22607); settings: at 10 µM
[8] = target: Fibroblast growth factor receptor 4 (Homo sapiens) (UniProt P22455); settings: at 1 µM
Sequence of Fibroblast growth factor receptor 4 (Homo sapiens) (P22455 22-802 limits assumed): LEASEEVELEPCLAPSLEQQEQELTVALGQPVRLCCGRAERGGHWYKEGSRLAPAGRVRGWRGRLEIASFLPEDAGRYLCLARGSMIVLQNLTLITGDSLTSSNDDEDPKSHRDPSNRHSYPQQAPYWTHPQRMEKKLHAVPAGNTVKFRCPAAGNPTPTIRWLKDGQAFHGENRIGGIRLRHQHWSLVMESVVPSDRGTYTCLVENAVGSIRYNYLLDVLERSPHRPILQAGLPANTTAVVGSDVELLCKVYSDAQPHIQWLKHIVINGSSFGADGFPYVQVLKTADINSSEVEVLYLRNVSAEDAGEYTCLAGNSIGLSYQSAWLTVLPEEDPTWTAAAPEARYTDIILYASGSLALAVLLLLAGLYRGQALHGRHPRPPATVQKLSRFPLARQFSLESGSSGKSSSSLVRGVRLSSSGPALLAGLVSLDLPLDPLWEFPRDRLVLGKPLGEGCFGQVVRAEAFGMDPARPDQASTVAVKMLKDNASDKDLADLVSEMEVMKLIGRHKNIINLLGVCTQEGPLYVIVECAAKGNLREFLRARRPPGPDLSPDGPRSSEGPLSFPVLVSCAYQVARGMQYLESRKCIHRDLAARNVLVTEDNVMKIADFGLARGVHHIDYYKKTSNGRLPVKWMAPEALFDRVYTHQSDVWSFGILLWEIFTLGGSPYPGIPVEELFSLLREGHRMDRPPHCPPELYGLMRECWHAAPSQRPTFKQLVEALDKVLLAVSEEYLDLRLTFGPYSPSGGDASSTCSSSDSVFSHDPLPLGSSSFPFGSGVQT

[9] = target: Fibroblast growth factor receptor 4 (Homo sapiens) (UniProt P22455); settings: at 10 µM
[10] = target: Tyrosine-protein kinase Fer (Homo sapiens) (UniProt P16591); settings: at 1 µM
Sequence of Tyrosine-protein kinase Fer (Homo sapiens) (P16591 whole entry, looked up): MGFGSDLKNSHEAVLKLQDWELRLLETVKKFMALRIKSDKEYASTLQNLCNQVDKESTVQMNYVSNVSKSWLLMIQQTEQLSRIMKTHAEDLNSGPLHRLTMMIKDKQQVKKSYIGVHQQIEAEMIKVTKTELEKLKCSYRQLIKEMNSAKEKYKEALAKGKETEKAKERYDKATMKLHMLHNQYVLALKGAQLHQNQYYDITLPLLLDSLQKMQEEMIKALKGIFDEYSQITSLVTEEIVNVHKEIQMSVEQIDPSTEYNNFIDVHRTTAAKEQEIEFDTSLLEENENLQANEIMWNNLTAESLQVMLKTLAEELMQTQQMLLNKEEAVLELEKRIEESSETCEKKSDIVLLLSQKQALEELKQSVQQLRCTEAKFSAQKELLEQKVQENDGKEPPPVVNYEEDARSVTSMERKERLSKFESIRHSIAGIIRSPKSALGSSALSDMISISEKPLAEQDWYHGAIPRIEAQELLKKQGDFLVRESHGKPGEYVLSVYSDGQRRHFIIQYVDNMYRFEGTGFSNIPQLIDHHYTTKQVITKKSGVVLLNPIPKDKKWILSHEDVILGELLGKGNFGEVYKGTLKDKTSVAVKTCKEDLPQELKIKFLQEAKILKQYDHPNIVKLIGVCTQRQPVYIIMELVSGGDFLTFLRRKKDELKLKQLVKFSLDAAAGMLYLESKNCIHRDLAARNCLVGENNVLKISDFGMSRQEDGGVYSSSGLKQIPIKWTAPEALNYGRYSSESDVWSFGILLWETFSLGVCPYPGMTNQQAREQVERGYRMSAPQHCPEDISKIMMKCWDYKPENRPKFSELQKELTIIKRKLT

Sequence of Focal adhesion kinase 1 (Homo sapiens) (Q05397 2-1052 limits assumed): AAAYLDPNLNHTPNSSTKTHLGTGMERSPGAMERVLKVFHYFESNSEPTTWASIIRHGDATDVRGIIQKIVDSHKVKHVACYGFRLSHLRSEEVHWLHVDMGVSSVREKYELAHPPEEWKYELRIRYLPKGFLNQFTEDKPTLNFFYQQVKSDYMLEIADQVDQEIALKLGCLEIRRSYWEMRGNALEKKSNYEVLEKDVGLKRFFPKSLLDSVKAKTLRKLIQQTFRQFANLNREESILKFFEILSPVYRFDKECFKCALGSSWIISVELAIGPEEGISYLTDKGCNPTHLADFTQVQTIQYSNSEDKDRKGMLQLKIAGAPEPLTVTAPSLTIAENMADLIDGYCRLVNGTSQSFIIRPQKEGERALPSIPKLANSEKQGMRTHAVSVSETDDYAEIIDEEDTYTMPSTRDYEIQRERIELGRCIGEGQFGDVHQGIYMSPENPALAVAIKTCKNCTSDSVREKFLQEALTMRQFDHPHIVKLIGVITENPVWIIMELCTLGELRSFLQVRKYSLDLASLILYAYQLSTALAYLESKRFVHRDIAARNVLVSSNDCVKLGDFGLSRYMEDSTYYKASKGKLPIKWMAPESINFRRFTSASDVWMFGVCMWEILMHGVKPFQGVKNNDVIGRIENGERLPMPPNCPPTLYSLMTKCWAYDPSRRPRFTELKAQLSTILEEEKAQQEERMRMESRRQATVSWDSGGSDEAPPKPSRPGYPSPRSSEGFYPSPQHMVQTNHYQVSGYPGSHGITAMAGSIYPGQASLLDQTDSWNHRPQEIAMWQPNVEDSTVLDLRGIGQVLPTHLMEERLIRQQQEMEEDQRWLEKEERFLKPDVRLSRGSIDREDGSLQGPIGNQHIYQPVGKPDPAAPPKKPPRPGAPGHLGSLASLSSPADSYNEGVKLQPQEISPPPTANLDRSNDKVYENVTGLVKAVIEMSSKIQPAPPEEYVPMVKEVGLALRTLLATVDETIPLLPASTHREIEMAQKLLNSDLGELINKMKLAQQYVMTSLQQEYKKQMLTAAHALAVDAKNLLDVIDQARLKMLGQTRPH
Sequence of Fibroblast growth factor receptor 1 (Homo sapiens) (P11362 22-822 limits assumed): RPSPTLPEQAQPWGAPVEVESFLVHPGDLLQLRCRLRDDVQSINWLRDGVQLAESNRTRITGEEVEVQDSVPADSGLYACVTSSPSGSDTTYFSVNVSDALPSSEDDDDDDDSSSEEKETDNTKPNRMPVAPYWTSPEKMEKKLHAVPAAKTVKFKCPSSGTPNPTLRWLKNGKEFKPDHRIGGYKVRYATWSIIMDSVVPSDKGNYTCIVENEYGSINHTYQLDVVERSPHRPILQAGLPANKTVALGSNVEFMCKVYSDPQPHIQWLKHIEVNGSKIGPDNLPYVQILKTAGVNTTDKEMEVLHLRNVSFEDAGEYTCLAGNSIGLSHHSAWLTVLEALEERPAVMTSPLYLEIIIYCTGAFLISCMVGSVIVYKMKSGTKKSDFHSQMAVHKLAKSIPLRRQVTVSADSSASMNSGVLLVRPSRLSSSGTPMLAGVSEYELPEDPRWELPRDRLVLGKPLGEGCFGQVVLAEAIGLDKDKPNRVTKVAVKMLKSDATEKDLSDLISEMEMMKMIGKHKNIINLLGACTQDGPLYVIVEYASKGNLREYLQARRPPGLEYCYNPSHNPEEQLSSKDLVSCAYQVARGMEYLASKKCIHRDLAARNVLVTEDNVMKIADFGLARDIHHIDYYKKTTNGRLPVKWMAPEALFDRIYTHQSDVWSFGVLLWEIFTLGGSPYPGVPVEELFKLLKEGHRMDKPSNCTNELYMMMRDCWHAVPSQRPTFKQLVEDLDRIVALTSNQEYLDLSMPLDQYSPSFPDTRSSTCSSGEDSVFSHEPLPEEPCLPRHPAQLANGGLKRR

Compound | residual activity [1] [%] | residual activity [2] [%] | residual activity [3] [%] | residual activity [4] [%] | residual activity [5] [%] | residual activity [6] [%] | residual activity [7] [%] | residual activity [8] [%] | residual activity [9] [%] | residual activity [10] [%]
Cn1nc2c3c(cccc31)C(=O)c1ccccc1-2 | 65 | 110 | 66 | 103 | 76 | 112 | 77 | 90 | 88 | 87
COc1cc2ncnc(Nc3ccc(O)c(Br)c3)c2cc1OC | 64 | 58 | 24 | 94 | 67 | 109 | 67 | 126 | 101 | 105
CC[n+]1c(/C=C/N(C)c2ccccc2)n(-c2ccccc2)c2ccc(-c3nc4ccccc4s3)cc21 | 80 | 99 | 55 | 93 | 123 | 105 | 104 | 101 | 84 | 116
O=[N+]([O-])c1ccc(-c2nc(-c3ccc(F)cc3)c(-c3ccncc3)[nH]2)cc1 | 102 | 102 | 82 | 112 | 99 | 109 | 99 | 122 | 92 | 100
O=C1NC(=O)c2c1c1c3ccccc3[nH]c1c1[nH]c3cc(Br)ccc3c21 | 95 | 90 | 57 | 99 | 82 | 104 | 88 | 94 | 90 | 103
CCC(=O)Nc1ccc2ncnc(Nc3cccc(Br)c3)c2c1 | 95 | 108 | 84 | 105 | 99 | 118 | 123 | 120 | 100 | 106
CC(C)n1cnc2c(NCc3ccccc3)nc(NCCCO)nc21 | 57 | 104 | 65 | 111 | 87 | 111 | 93 | 104 | 81 | 102
CO[C@H]1C[C@@H]2CC[C@@H](C)[C@@](O)(O2)C(=O)C(=O)N2CCCC[C@H]2C(=O)O[C@H]([C@H](C)C[C@@H]2CC[C@@H](O)[C@H](OC)C2)CC(=O)[C@H](C)/C=C(\C)[C@@H](O)[C@@H](OC)C(=O)[C@H](C)C[C@H](C)/C=C/C=C/C=C/1C | 83 | 111 | 63 | 115 | 114 | 97 | 107 | 138 | 145 | 106
COc1cc2ncc(-c3ccccc3)nc2cc1OC | 95 |  |  | 100 | 93 |  |  |  |  | 
CN(C)c1ccc(/C=C2\C(=O)Nc3ccccc32)cc1 | 62 | 61 | 10 | 94 | 38 | 89 | 64 | 122 | 110 | 109
O=C1Nc2ccc(Br)cc2/C1=C\c1cc2c([nH]1)CCCC2 | 58 | 81 | 81 | 63 | 53 |  |  |  |  | 119
CN(C)CCCn1cc(C2=C(c3c[nH]c4ccccc34)C(=O)NC2=O)c2ccccc21 | 37 | 50 | 3 | 88 | 33 |  | 29 | 121 | 70 | 113
c1ccc(-c2n[nH]cc2-c2ccnc3ccccc23)nc1 |  | 80 | 72 | 101 | 97 |  |  |  |  | 
N#CC(C#N)=C(N)/C(C#N)=C/c1ccc(O)cc1 | 97 | 100 | 75 |  |  | 99 |  | 135 |  | 
CC#CC(=O)Nc1cc2c(Nc3ccc(F)c(Cl)c3)ncnc2cn1 | 99 | 97 | 80 | 91 | 113 | 86 | 125 | 116 | 96 | 108
O=c1c2ccccc2[nH]c(=S)n1CCN1CCC(=C(c2ccc(F)cc2)c2ccc(F)cc2)CC1 | 81 | 83 | 49 | 119 | 62 | 123 | 78 |  | 81 | 109
CC(=O)c1ccc(N2CCOCC2)cc1O | 94 | 97 |  |  |  | 98 | 128 |  |  | 
Cc1cncc2cccc(S(=O)(=O)N3CCCN(C(=O)CN)C[C@H]3C)c12 |  | 76 | 20 |  |  |  | 93 |  |  | 
Oc1c2ccccc2c2c3c(cccc13)N=N2 | 9 | 39 | 4 | 52 | 12 | 72 | 40 | 110 | 89 | 75
COc1ccc(CNc2nc(N(CCO)CCO)nc3c2ncn3C(C)C)cc1 | 64 | 89 | 67 | 101 | 80 | 103 | 109 | 116 | 104 | 91

Compound | residual activity [1] [%] | residual activity [2] [%] | residual activity [3] [%] | residual activity [4] [%] | residual activity [5] [%] | residual activity [6] [%] | residual activity [7] [%] | residual activity [8] [%] | residual activity [9] [%] | residual activity [10] [%]
Cc1cccc(-c2[nH]c(C(C)(C)C)nc2-c2ccc3c(c2)OCO3)n1 | 95 |  |  |  | 95 |  | 129 |  |  | 
COc1cc2ncnc(Nc3ccc(NC(=O)c4ccccc4)cc3)c2cc1OC | 75 |  |  |  | 92 |  |  |  | 82 | 111
Cc1cc2ncc(-c3ccccc3)nc2cc1C | 92 | 86 | 101 |  | 102 | 85 | 95 | 134 | 93 | 
N#CCCc1ccc2c(c1)-c1[nH]c3ccc([N+](=O)[O-])cc3c1CC(=O)N2 | 22 | 47 | 17 |  | 48 |  |  |  |  | 
Nc1n[nH]c2nnc(-c3c(-c4ccccc4)nn4ccccc34)cc12 | 83 | 110 | 61 | 98 | 83 |  | 102 | 101 | 94 | 95
CNc1cc2c(Nc3cccc(Br)c3)ncnc2cn1 | 82 | 102 | 66 | 89 | 88 | 90 | 100 | 109 | 86 | 105
O=C1Nc2ccccc2/C1=C1/Nc2ccccc2/C1=N\OCCC(O)CO (centres undefined) | 1 | 2 | -1 | 20 | 2 | 22 | 23 |  |  | 37
O=C1NC(=O)/C(=C\c2ccc3nccnc3c2)S1 | 83 | 113 | 91 | 98 | 101 | 96 | 104 | 119 | 88 | 110
Cc1ccc(NC2=CC(=O)c3sc(C)nc3C2=O)cc1 | 99 | 106 | 112 | 100 | 92 | 107 | 118 | 101 | 90 | 92
c1ccc(-c2n[nH]c3c2oc2ccccc23)cc1 | 76 | 90 | 36 |  | 52 | 98 | 59 |  |  | 
N#C/C(=C(\N)Sc1ccc(N)cc1)c1ccccc1C(F)(F)F | 95 | 112 | 83 | 100 |  | 102 | 93 | 86 | 90 | 88
COc1cc2ncnc(Nc3ccc(Oc4ccccc4)cc3)c2cc1OC | 71 |  | 48 | 65 | 33 | 78 | 54 | 121 | 109 | 110
N#Cc1cnc2cnc(NCc3cccnc3)cc2c1Nc1ccc(F)c(Cl)c1 |  | 21 | 12 | 48 | 30 | 38 | 18 |  | 92 | 83
c1ccc2c(-c3ccncc3)c[nH]c2c1 | 65 |  | 90 | 111 | 87 |  |  | 112 | 94 | 109
CC(=O)O/N=C1\C(=C2\C(=O)Nc3cc(Br)ccc32)Nc2ccccc21 | 59 | 17 | 0 | 73 | 18 | 84 | 22 |  | 69 | 94
CCN(CC)C(=O)c1ccc(Nc2nc(OCC3CCCCC3)c3nc[nH]c3n2)cc1 | 12 | 40 | 2 | 56 | 9 | 49 | 4 |  |  | 53
C[C@@H](N)[C@H]1CC[C@H](C(=O)Nc2ccncc2)CC1 | 96 | 95 | 98 | 102 | 82 |  | 93 | 100 | 103 | 100
COc1ccc(C(=O)Nc2sc3c(c2C(N)=O)CCCC3)cc1OC | 78 | 87 | 118 | 86 | 99 | 104 | 109 | 107 | 99 | 108
O=C(O)c1ccc2c3c1cccc3c(=O)n1c3ccccc3nc21 | 100 | 94 | 75 | 110 | 78 | 98 | 92 | 112 | 96 | 81
